# This excerpt belongs to a sample that is enriched for hits.
# Shh pathway inh = Hedgehog pathway signaling inhibitors, primary screen, luminescence, Shh-LIGHT2 cells, Gli-luciferase | AID 2313, 2010 | Shh-LIGHT2 Gli-luciferase reporter, 30 h | 22,000 tested, 2.1% active | inhibition, % (no concentration beside the values);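 active = mean inhibition across valid replicates above about 65%, limit read from the data; inconclusive = mean under the limit, yet half or more replicates past it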;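 note: pathway switched on by Shh-conditioned medium diluted 1 in 25 in low serum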
# MITF inhib = inhibitors of MITF, primary screen, MITF inhibitor project, cell-based, luminescence | inhibition, % (concentration not given with the values) | TRPM1 promoter luciferase, 24 h | 37,000 tested, 0.28% active; in the data active = inhibition above about 85%; inconclusive = no clear call, values can overlap the other calls; inactive = below about 68%;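 note: human melanocyte line stably carrying TRPM1 promoter luciferase reporter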
# An asterisk follows results filed as active; ? = inconclusive; . = no result shown; ! = not active in a repeat.
SMILES,Shh pathway inh,MITF inhib
OC(c1ccccc1)c1oc2ccccc2c1-c1cnn(-c2ccccc2)c1 (stereo not drawn),98*,70
O=C1SC(=S)N/C1=C/c1cccc(O)c1,2,-10
CC(C)NC(=O)Nc1cccc2c1O[C@@H](CN(C)S(=O)(=O)c1ccc(F)cc1)[C@@H](C)CN([C@@H](C)CO)C2=O,80*,-4
C[C@H](CO)N1C[C@H](C)[C@H](CN(C)Cc2ccc(Cl)c(Cl)c2)Oc2c(NS(=O)(=O)c3ccc(Cl)cc3)cccc2C1=O,90*,49
CCN1/C(=C/C2=CC(=O)CC(C)(C)C2)Sc2ccccc21,82*,49
Oc1c(C(c2ccncc2)N2CCCC2)ccc2cccnc12 (stereo not drawn),35,21
Cc1c(O)cc(O)c2c1OC(c1ccccc1)CC2=O (stereo not drawn),-8,-3
CC1(C)CC(=O)C2=C(C1)OC(N)=C(C#N)C21C(=O)N(CO)c2ccccc21 (stereo not drawn),-31,-10
COc1ccc(NC(=O)CNC(=O)c2ccccc2C)cc1,.,-49
COc1ccc(C(c2ccc3cccnc3c2O)N2CCOCC2)cc1 (stereo not drawn),68*,51
CCC(C)C(O)(CC(=O)OCc1ccc(O[C@@H]2O[C@H](CO)[C@@H](O)[C@H](O)[C@H]2O)cc1)C(=O)OCc1ccc(O[C@@H]2O[C@H](CO)[C@@H](O)[C@H](O)[C@H]2O)cc1 (stereo partly drawn),-10,12
FC(F)(F)c1cc(-c2ccc3ccccc3c2)no1,-33,-4
COc1ccc(C(=O)Nc2ccc(Cl)cc2)cc1S(=O)(=O)Nc1ccc(Cl)cc1,-23,27
COc1ccc([N+](=O)[O-])cc1NC(=O)CCN1CCN(c2ccccc2OC)CC1,.,-8
COc1ccc(OC)c(S(=O)(=O)c2ccc(Br)cc2)c1,-29,2
Cc1cccc(C)c1OCC(=O)Nc1cccc(C(=O)O)c1,.,21
N#C/C(=C\c1ccc(O)c(O)c1)C(=O)c1ccc(O)c(O)c1,40,-3
Cc1ccc(S(=O)(=O)Nc2cccc3c2O[C@@H](CN(C)Cc2ccc(Cl)c(Cl)c2)[C@@H](C)CN([C@H](C)CO)C3=O)cc1,113*,60
Cc1cccc(-c2nnc(SCC(=O)c3ccccc3)n2-c2ccccc2)c1,.,9
Oc1ccc(/C=C/c2cc(O)cc(O)c2)cc1,?,101*
C[C@H]1CN([C@@H](C)CO)C(=O)c2cccc(NC(=O)C3CCCCC3)c2O[C@H]1CN(C)S(=O)(=O)c1ccc(F)cc1,82*,-12
CSc1sc(C(=O)Sc2ccccc2)cc1S(=O)(=O)C(C)C,-15,0
C/C=C/C/C=C/CCC(=O)[C@H]1O[C@H]1C(N)=O,78*,101*
COc1ccc(CC(=O)Nc2cccc(-c3nnc(-c4ccc(C)cc4)o3)c2)cc1OC,.,101*
O=S(=O)(NC(c1ccccc1)c1ccccc1)c1ccccc1,-11,-2
SMILES,Shh pathway inh,MITF inhib
CCn1c(SCC(=O)Nc2ccc(C)cc2C)nnc1-c1cccs1,.,-8
Cc1ccc(S(=O)(=O)N(C)C[C@H]2Oc3c(NC(=O)C4CC4)cccc3C(=O)N([C@@H](C)CO)C[C@H]2C)cc1,-14,-9
C[C@@H]1CN([C@@H](C)CO)C(=O)Cc2cc(NC(=O)Nc3ccccc3)ccc2O[C@@H]1CN(C)Cc1ccc2c(c1)OCO2,-7,14
NNC(=O)CCCSc1nc2ccccc2s1,-3,52
Cc1csc(NC(=O)CSc2nc(C34CC5CC(CC(C5)C3)C4)ccc2C#N)n1,75*,63
O=c1cc(Nc2ccc(Cl)cc2)nc(COc2ccccc2)[nH]1,-51,-33
COc1ccc(S(=O)(=O)Nc2ccc3c(c2)C(=O)N([C@H](C)CO)C[C@@H](C)[C@@H](CN(C)Cc2ccc(Oc4ccccc4)cc2)O3)cc1,68*,40
COc1ccc(-c2nc3ccccc3s2)cc1NC(=S)NC(=O)COc1ccc(C)cc1,.,-8
N#CC1=C(N)C(C#N)(C#N)C(c2ccccc2)C2=C1CCCC2 (stereo not drawn),16,-3
COc1cccc2c1C(c1ccc3c(c1O)C(=O)CC(C)C3O)OC2=O (stereo not drawn),1,-7
OCCN1CCN(CCCN2c3ccccc3Sc3ccc(C(F)(F)F)cc32)CC1,?,17
O=C(Nc1ccccc1C(=O)O)c1cccc(S(=O)(=O)Nc2cccc(C(F)(F)F)c2)c1,.,6
COc1ccc(-c2coc3cc(O)ccc3c2=O)c(OC)c1,80*,-6
Cc1cc(-c2ccccc2)nc(SCC(=O)O)n1,.,3
COc1ccccc1N1CCN(CCCCNC(=O)c2ccc(-c3ccc(C(C)=O)cc3)cc2)CC1,92*,4
Cc1oc2c(c1C(=O)NCCC(C)C)C(=O)c1ccccc1C2=O,90*,?
CC1CCN(CC(O)COc2c(F)cc(Br)cc2F)CC1 (stereo not drawn),16,0
O=C(c1ccccc1)N1CN(C2CCCCC2)Cc2c1sc1c2CCCC1,-34,9
CCOc1ccc(C2(C)CC(C)(C)Nc3ccccc32)cc1 (stereo not drawn),1,5
CS(=O)c1sc(C(=O)OCc2ccccc2)c2c1C(=O)CC(C)(C)C2 (stereo not drawn),.,78
COc1ccc(S(=O)(=O)N(C)CC(=O)Nc2cc(Cl)cc(Cl)c2)cc1,.,0
O=C(CN1C(=O)C2C3C=CC(C4CC34)C2C1=O)Nc1ccc(Oc2ccccc2)cc1 (stereo not drawn),.,46
CC(=O)N1c2ccccc2C(=O)C1NC(N)=S (stereo not drawn),.,-3
Cc1cc(C(=O)N(c2ccccc2)C(C)C2CC2)c(Cl)cc1Cl (stereo not drawn),10,30
O=C(O)CN(c1ccccc1)S(=O)(=O)c1ccc(Cl)cc1,.,-6
SMILES,Shh pathway inh,MITF inhib
CN1C(=O)[C@@]2(Cc3ccccc3)SSS[C@]1(CO)C(=O)N2C,70*,91*
N#Cc1c(C(F)(F)F)cc(-c2ccc(Br)cc2)nc1SCCC(=O)O,.,51
CC1(C)N=C(NS(=O)(=O)c2cc(C(F)(F)F)cc(C(F)(F)F)c2)N(c2ccccc2)O1,101*,49
C[C@@H]1CCCCO[C@@H](CN(C)S(=O)(=O)c2ccc(Cl)cc2)[C@@H](C)CN([C@H](C)CO)C(=O)c2cc(NS(=O)(=O)c3ccc(Cl)cc3)ccc2O1,71*,53
N#Cc1c(SCC(=O)c2ccc(F)cc2)nsc1SCC(=O)c1ccc(F)cc1,81*,7
COc1ccc(/C=N/n2cnnc2)cc1,.,2
OC(CN1CCNCC1)Cn1c2ccc(Br)cc2c2cc(Br)ccc21 (stereo not drawn),78*!,-13
O=C(O)c1ccc(NS(=O)(=O)c2cc3c4c(cccc4c2)C(=O)NC3=O)cc1,23,24
Cc1ccc(OCC(=O)Nc2cccc(C(=O)O)c2)c(Br)c1,.,87*
Cc1oc2c(c1C(=O)NCCCn1ccnc1)C(=O)c1ccccc1C2=O,110*,66
N#C/C(=C\c1ccc(O)c(O)c1)C(=O)NCCCc1ccccc1,86*,3
C[C@H](CO)N1C[C@H](C)[C@H](CN(C)Cc2ccc(Cl)c(Cl)c2)Oc2ccc(NC(=O)c3ccncc3)cc2C1=O,86*,15
COc1ccccc1NC(=O)c1ccc(CSc2nc3ccccc3o2)cc1,.,8
CCCc1c(C(=O)OCC)c(C(=O)OCC)c2c(-c3ccccc3)nc(N3CCOCC3)nn12,78*,25
COc1ccccc1CC(=O)Nc1ccc(-c2nc3ccccc3[nH]2)cc1,.,72
Nc1nnc(SCc2cccnc2)s1,.,-7
CCN(CC(=O)Nc1ccc(C(N)=O)cc1)S(=O)(=O)c1ccc(Br)cc1,.,-13
